These results are taken from the supplement of paper PMC8728848.

The sample as a whole holds a higher share of the strongest signals than the screen did.

Holding throughout (assay): glycan array binding signal (z-score within array); higher = stronger binding
Assay [1] has as its system Gal(b1-3)GlcNAc(b1-3)GalNAc. To be noted: glycan notation: IUPAC condensed, linker removed. The procedure, abridged:
(§1)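 From the Consortium for Functional Glycomics database, 3228 arrays were curated, keeping only those whose protein sequence was available. Binding is given as a within-array Z-score averaged across arrays sharing a protein sequence and across linkers. Negative Z-scores can be read as non-binding.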

The test system of another assay is Gal(b1-3)GlcNAc6S. To be noted: glycan notation: IUPAC condensed, linker removed. In outline:
as §1

For the next assay, the system named is Gal(b1-3)GlcNAc. To be noted: glycan notation: IUPAC condensed, linker removed. The procedure, abridged: as §1
The subject of assay [2] is Gal(b1-3)[Fuc(a1-4)]GlcNAc(b1-2)Man(a1-3)[Gal(b1-3)[Fuc(a1-4)]GlcNAc(b1-2)Man(a1-6)]Man(b1-4)GlcNAc(b1-4)GlcNAc. To be noted: glycan notation: IUPAC condensed, linker removed. The procedure, abridged:
as §1

Assay [3] relates to Gal(b1-3)[Fuc(a1-4)]GlcNAc(b1-2)Man(a1-3)[Gal(b1-3)[Fuc(a1-4)]GlcNAc(b1-2)Man(a1-6)]Man(b1-4)GlcNAc(b1-4)[Fuc(a1-6)]GlcNAc. To be noted: glycan notation: IUPAC condensed, linker removed. In outline:
as §1

Assay [4] deals with Gal(b1-3)[Fuc(a1-4)]GlcNAc(b1-3)Gal(b1-4)[Fuc(a1-3)]GlcNAc. The note with it: glycan notation: IUPAC condensed, linker removed. The procedure, abridged:
as §1

The subject of assay [5] is Gal(b1-3)[Fuc(a1-4)]GlcNAc(b1-2)Man. The note with it: glycan notation: IUPAC condensed, linker removed; mutation: R125K. In outline: as §1
Assay [6] deals with Gal(b1-3)[Fuc(a1-4)]GlcNAc(b1-3)Gal(b1-4)GlcNAc. The note with it: glycan notation: IUPAC condensed, linker removed. The procedure, abridged:
as §1

CHI3L1 (Homo sapiens), P36222, sequence (P36222 whole entry): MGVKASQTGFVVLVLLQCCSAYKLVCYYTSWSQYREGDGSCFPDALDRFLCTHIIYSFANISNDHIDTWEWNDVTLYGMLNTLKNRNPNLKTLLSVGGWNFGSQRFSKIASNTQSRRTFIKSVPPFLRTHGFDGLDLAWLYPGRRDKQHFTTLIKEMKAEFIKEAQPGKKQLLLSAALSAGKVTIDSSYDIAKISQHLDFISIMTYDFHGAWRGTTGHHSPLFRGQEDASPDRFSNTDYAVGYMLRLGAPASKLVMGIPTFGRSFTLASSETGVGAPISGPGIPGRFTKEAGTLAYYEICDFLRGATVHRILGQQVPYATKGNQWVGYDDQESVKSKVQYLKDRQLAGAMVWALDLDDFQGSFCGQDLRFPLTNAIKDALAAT
PILRa (Mus musculus), Q2YSF3, sequence (Q2YSF3 entry or part of it): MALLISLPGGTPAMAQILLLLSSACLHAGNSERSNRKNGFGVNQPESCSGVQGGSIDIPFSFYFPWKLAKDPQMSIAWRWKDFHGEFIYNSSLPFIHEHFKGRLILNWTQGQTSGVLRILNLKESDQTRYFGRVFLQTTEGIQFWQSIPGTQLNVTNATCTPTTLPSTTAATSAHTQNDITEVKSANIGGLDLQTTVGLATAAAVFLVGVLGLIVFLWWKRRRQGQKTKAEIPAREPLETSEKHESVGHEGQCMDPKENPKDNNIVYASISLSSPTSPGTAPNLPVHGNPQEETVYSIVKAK
PILRb (Mus musculus), Q2YSF2, sequence (Q2YSF2 entry or part of it): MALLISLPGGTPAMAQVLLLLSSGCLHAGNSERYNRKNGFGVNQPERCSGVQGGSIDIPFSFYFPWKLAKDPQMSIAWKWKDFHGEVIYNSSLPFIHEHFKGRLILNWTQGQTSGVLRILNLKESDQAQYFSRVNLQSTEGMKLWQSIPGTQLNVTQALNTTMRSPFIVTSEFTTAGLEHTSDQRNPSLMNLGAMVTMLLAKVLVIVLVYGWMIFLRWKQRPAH
SRLC (Mus musculus), Q8VIF6, sequence (Q8VIF6 other isoform, or with tags, fused parts or gaps): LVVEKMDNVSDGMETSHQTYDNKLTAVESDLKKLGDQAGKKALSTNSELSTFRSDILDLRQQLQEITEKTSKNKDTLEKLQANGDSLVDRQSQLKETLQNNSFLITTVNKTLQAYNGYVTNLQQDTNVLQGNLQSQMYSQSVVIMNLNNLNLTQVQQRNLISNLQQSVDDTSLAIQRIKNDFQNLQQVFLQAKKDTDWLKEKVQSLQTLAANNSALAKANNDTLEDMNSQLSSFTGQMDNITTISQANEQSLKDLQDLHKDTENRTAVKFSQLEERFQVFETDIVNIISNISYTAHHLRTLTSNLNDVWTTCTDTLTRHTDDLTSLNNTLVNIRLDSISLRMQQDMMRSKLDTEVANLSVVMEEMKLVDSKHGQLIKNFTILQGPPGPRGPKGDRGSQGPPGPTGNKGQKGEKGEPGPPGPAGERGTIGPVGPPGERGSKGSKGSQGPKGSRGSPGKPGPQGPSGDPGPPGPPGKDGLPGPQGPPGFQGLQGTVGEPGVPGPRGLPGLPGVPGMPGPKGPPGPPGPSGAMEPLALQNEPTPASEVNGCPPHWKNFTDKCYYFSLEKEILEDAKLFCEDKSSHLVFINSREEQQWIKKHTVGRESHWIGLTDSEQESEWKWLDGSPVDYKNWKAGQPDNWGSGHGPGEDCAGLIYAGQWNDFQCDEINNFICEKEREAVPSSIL
Avaren (Actinomycete K97), sequence (chain, as listed by the source): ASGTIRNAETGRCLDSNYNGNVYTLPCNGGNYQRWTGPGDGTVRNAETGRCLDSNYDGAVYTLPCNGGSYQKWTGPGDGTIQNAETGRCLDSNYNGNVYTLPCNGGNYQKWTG
Regenerating Gene IV (Homo sapiens), Q9BYZ8, sequence (Q9BYZ8 whole entry, looked up): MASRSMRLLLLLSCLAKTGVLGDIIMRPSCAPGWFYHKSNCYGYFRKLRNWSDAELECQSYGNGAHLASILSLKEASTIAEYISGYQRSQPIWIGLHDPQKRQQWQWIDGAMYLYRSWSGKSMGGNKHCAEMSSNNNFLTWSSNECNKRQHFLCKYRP

Take CHI3L1 (Homo sapiens), P36222: the “glycan array binding signal (z-score)” value is -0.129 in assay [1] and 0.72 in the assay on Gal(b1-3)GlcNAc6S. For PILRb (Mus musculus), Q2YSF2, the “glycan array binding signal (z-score)” value with Gal(b1-3)GlcNAc is -0.113. As to PILRa (Mus musculus), Q2YSF3, the “glycan array binding signal (z-score)” value in assay [2] stood at 0.063. On to MpAFP RI GFP (Marinomonas primoryensis), for which the “glycan array binding signal (z-score)” value was 2.74 in assay [3] and -0.369 in assay [4]. In the case of Avaren (Actinomycete K97), in assay [3], the “glycan array binding signal (z-score)” value came to 1.53. For the substance Siglec-8 (Homo sapiens), Q9NYZ4, the “glycan array binding signal (z-score)” value in assay [5] was determined as 0.797. Take “Regenerating Gene IV (Homo sapiens), Q9BYZ8”: in assay [6], the “glycan array binding signal (z-score)” value was -0.208. In the case of SRLC (Mus musculus), Q8VIF6, the “glycan array binding signal (z-score)” value in assay [4] was 4.49.
